DT40 TDP1 CPT: qHTS for Inhibitors of human tyrosyl-DNA phosphodiesterase 1 (TDP1): qHTS in cells in presence of CPT; chicken DT40 Tdp1-/-;hTDP1 cells + 20 nM CPT, ATP luminescence, 48 h; Potency, µM (highest dose often 46.2 µM), usual class: inhibitors; 420,000 compounds, 12% hits; AID 686979, 2013; further: nearly all actives have a fitted effect of over 55% in size
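Chicken DT40 Tdp1-/- cells stably complemented with human TDP1 were seeded at 400 cells/well in medium containing 20 nM camptothecin, exposed to pin-transferred compounds, and grown at 37 °C for at least 48 hr. Viability was read as ATP luminescence.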
uPA surface inh: qHTS for Inhibitors of Cell Surface uPA Generation | cell surface uPA generation assay, qHTS | Potency, µM (doses to about 38.3 µM), usual class: inhibitors | 330,000 compounds, 0.31% hits; active means well fitted inhibition curve with a large enough effect; inconclusive means small, poorly fitted or top-dose-only effect; inactive means no such curve, though single readings can be large or run the other way; tested in mouse RAW 264.7 cells; further: nearly all actives have a fitted effect of over 55% in size
DT40 TDP1 no CPT: qHTS for Inhibitors of human tyrosyl-DNA phosphodiesterase 1 (TDP1): qHTS in cells in absence of CPT | DT40 Tdp1-/- hTDP1 cells, no CPT, ATP luminescence, 48 h | Potency, µM (doses to about 46.2 µM), hits mostly inhibitors | 420,000 compounds, 15% hits | AID 686978, 2013; further: nearly all actives have a fitted effect of over 55% in size
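Stably hTDP1-transfected Tdp1-null chicken DT40 cells were treated with library compounds minus camptothecin and grown for at least 48 hr at 37 °C, after which cellular ATP was quantified by luminescence.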
HT1080 IDH1KD tx: qHTS for induction of synthetic lethality in tumor cells producing 2HG: qHTS for the HT-1080-IDH1KD cell line; Potency, µM (series often up to 46.1 µM), usual class: cytotoxic; HT-1080 IDH1 knockdown viability, ATP luminescence, 48 h; AID 686971, 2013; 360,000 compounds, 2% hits
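% activity derives from luminescence (CellTiter-Glo), normalised to DMSO and no-cell wells. HT-1080-IDH1KD cells, 750/well, had 48 h compound exposure at 37 °C.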
HT1080-NT tox: qHTS for induction of synthetic lethality in tumor cells producing 2HG: qHTS for the HT-1080-NT fibrosarcoma cell line; 360,000 compounds, 1.6% hits; AID 686970, 2013; Potency, µM (highest dose often 46.1 µM), actives largely listed as cytotoxic; HT-1080-NT fibrosarcoma viability, CellTiter-Glo ATP luminescence, 48 h;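 further: NT is the 2HG producing partner of a matched IDH1 knockdown line; nearly all actives have a fitted effect of over 55% in size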
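750 cells/well, RPMI + 5% FBS; 2 h settle, compound pin-transfer, 48 h at 37 degrees C. CellTiter-Glo 10 min RT, luminescence. Normalized to DMSO and media-only wells.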
IL-1B inflam inh: qHTS for Inhibitors of Inflammasome Signaling: IL-1-beta AlphaLISA Primary Screen | 360,000 compounds, 4.7% hits | activity change, % at 57.5 µM | THP-1 LPS/ATP IL-1B secretion, AlphaLISA, 16 h; stronger effect = lower value; in the data active means activity change below about -50%; inconclusive means mostly about -30% to -49%
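THP-1 cells pretreated 1 hr with compounds (up to 57.5 uM final), then stimulated with LPS (250 ng/mL final) plus ATP (1.25 mM final); secreted IL-1B measured by AlphaLISA after 16 hr, decreased signal indicating inhibition.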
Hits are given with their value; n = inactive; u = inconclusive; x = no result shown; [ ] = another dose, or the depositor's remark. An excerpt weighted towards active compounds, which were near 19% of everything screened. Unless noted, the call rests on the fitted dose curve; in most records, active means well fitted curve in the direction sought with a large enough effect; inconclusive means small, poorly fitted or top-dose-only effect, or another doubt; inactive means no such curve, though single readings can be large; an effect the other way counts as inactive or inconclusive.

SMILES	DT40 TDP1 CPT	uPA surface inh	DT40 TDP1 no CPT	HT1080 IDH1KD tx	HT1080-NT tox	IL-1B inflam inh
O=C(N/N=C/C(Cl)=C/c1ccc([N+](=O)[O-])cc1)C(=O)Nc1ccc(C(=O)O)cc1	15µM	n	21µM	n	n	-52
Cc1ccc(Cn2c(O)c(N=O)c3ccccc32)cc1	n	n	n	n	n	-87.6
O=C(CCS(=O)(=O)c1nc(-c2ccc3c(c2)OCO3)cc(C(F)(F)F)n1)Nc1ccccc1F	7.31µM	x	8.2µM	x	x	x
N#Cc1ccc(CN2CCCC3(CCN(C(=O)c4cnccn4)CC3)C2)cc1	n	x	n	x	x	x
COc1cc(NC(=O)CCN2CCN(c3ccccc3OC)CC2)cc(OC)c1	u	x	u	n	n	u
COc1ccc(CC(=O)Oc2ccc(Cl)cc2Br)cc1S(=O)(=O)N1CCOCC1	n	n	n	n	n	n
Cc1c(OCC(=O)NC2CC(C)(C)NC(C)(C)C2)ccc2c3c(c(=O)oc12)CCC3	u	n	n	n	n	-54
CCOC(=O)c1c(C)oc2c1c(C=NCc1ccccn1)c(O)c1ccccc12	0.92µM	n	1.2µM	n	n	-94
CCOc1ccccc1N1CC(C(=O)Nc2cc(S(=O)(=O)N3CCOCC3)ccc2OC(C)C)CC1=O (configuration not stated)	u	n	u	n	n	n
COc1cc(-c2cc3nc(NCCOc4ccccc4)ccn3n2)cc(OC)c1OC	2.6µM	x	2.3µM	9.2µM	21µM	n
Cc1ccc(CN2CCOc3ccc(CN4CCC(O)(c5cccnc5)CC4)cc3C2)cc1C	n[9.04 µM]	x	18.4µM	x	x	x
CC(C)(C)C(=O)Nc1nnc([C@H]2C[C@H](O)[C@@H](CO)O2)s1	n	x	n	n	n	n
COc1ccc(C(=O)N2CCC[C@@]3(CCN(c4ncccn4)C3)C2)cc1	n	x	n	x	x	x
COc1ccccc1/C=C/C(=O)OCCN1C(=O)c2ccccc2C1=O	n	n	n	n	n	n
Cc1cc(Nc2ccc(O)cc2)n2c(nc3ccccc32)c1C#N	n	n	n	n	n	n
CCC(NC(=O)CN1CCN(C(=O)c2cccs2)CC1)c1ccc(C)cc1 (configuration not stated)	n	n	n	n	n	n
CCOc1ccc(NC(=O)CSc2ccc(-c3ccccn3)nn2)cc1	u	n	u	n	n	n
Cc1ccc(CCNC(=O)c2coc3nc4ccccc4nc23)cc1	u	n	29.1µM	n	n	n
CCc1cc(C(=O)N/N=C/c2ccc(O)cc2)c2ccccc2n1	n	n	8.2µM	u	u	n
Cc1ccc(NC(=O)c2cc(Cl)ccc2[N+](=O)[O-])cc1C	n	n	n	n	n	-100
Cc1ccc(CSCC(=O)N(C)CC(=O)Nc2ccccc2Cl)cc1	n	n	u	n	n	n
COc1cc(OC)c(N(C)C(=O)c2cn(C3CCCC3)c(=O)c3c2c2ccccc2n3C)cc1Cl	10µM	x	8.2µM	x	x	x
O=C(CN1CCCCC1)NNc1nc(-c2ccccc2)c2cc(Br)ccc2n1	n	n	n	n	n	n
COc1ccc(CCNC(=O)CC2SC(N)=NC2=O)cc1OC (configuration not stated)	u	n	n	n	n	n
CCNC(=O)C1(C)CCN(C(=O)c2ccc(-c3ccccc3)cc2)C1 (configuration not stated)	16µM	x	u	n	n	n
SMILES	DT40 TDP1 CPT	uPA surface inh	DT40 TDP1 no CPT	HT1080 IDH1KD tx	HT1080-NT tox	IL-1B inflam inh
Cc1ccc(NC(=O)CS(=O)Cc2nc(-c3ccc(C)cc3)oc2C)cc1 (configuration not stated)	u	n	21µM	n	n	n
O=C(c1ccc(F)cc1F)N1CCC(c2noc(-c3ccc(S(=O)(=O)N4CCCC4)cc3)n2)CC1	n	x	u	x	x	x
Cc1cc(C)n(C(C[N+](=O)[O-])c2ccc(Cl)cc2)n1 (configuration not stated)	2.3µM	n	2.3µM	n	n	u
O=C(N/N=C/c1ccccc1)c1n[nH]c2c1CCCC2	u	n	u	u	u	u
CCOc1cccc(-c2c(C(=O)N/N=C/c3ccc(C)o3)nnn2-c2nonc2N)c1	n	n	n	n	n	n
Cc1cccc(N(CC(=O)N(C)Cc2ccccc2)S(=O)(=O)c2ccccc2)c1C	u	x	23µM	x	x	x
COc1ccc(C(C)NC(=O)c2ccccc2)cc1 (configuration not stated)	n	n	n	n	n	n
Brc1cccc(-c2nc3c4ccccc4ccn3c2Cc2ccsc2)c1	25.9µM	x	u	n	n	n
C[C@H](CO)N1C[C@H](C)[C@@H](CN(C)S(=O)(=O)c2ccc(F)cc2)Oc2c(NC(=O)Nc3ccc(C(F)(F)F)cc3)cccc2C1=O	u	u	u	n	n	-50.7
CCC1(C)CC2(CCCN(CCC(O)(c3ccccc3)c3ccccc3)C2)CCO1 (configuration not stated)	u	n	14.6µM	u	n	u
CCCCC[C@@H](C)N1C[C@@H](COCc2ccccc2)Oc2cc(N3CC[C@@H](N(C)C)C3)ccc2S1(=O)=O	21µM	x	23µM	18µM	21µM	-89
CCOC(=O)c1cc2c(=O)n3ccccc3nc2n(Cc2ccco2)c1=NC(=O)c1cccc(C)c1	23µM	x	u	x	x	x
COc1ccc(Cl)cc1NC(=O)Cn1c(=O)n(CCCC(=O)NCCc2ccc(OC)c(OC)c2)c(=O)c2ccccc21	14.6µM	x	8.2µM	x	x	x
Cc1ccc2c(c1)/C(=N/OS(=O)(=O)c1ccccc1)CCS2	u	n	n	n	n	n
O=S(=O)(NC1c2cccc3cccc(c23)C1N1CCNCC1)c1ccc(Cl)cc1 (configuration not stated)	13µM	n	11.6µM	20.6µM	18.4µM	-60.4
CC(C)CN(C(=O)COC(=O)C1CC1)c1c(N)n(Cc2ccccc2)c(=O)[nH]c1=O	n	n	n	n	n	n
CN(C)CCCNC(=O)CC1C[C@H](C(=O)N2CCOCC2)[C@@]2(CCC3CCCC3)c3[nH]c4ccccc4c3CCN2C1=O (some centres not stated)	n	n	n	n	n	n
Cc1oc(-c2ccccc2Cl)nc1CS(=O)CC(=O)NCCCN1CC(C)CC(C)C1 (configuration not stated)	n	n	n	n	n	u
C=C(C)C(=O)Oc1ccc(N2C(=O)[C@@H]3C4C=CC(C4)[C@@H]3C2=O)cc1	u	n	u	n	n	-99
Cn1c(=O)c2c(SCC(=O)NCc3ccco3)nc(-c3ccccc3)nc2n(C)c1=O	n	x	n	x	x	x
